For this experiment, the system named is mevalonate kinase [Streptococcus pneumoniae D39]. Nature of the experiment: pneumococcal mevalonate kinase activity blockers – biochemical, PK/LDH-coupled NADH absorbance, primary screen (AID 555). The note with it: purified MK, PK/LDH-coupled NADH absorbance 340 nm, at 10 µM, stronger effect = higher value.
Where [1] appears, read: measured here: pilot screen replicates.

In all, about 65,000 compounds went through this assay and about 320 (0.49%) were called active.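 How the source made its calls: active means ranked among the strongest by inhibition in the single 10 µM screen, a fixed top-ranked set picked for dose follow-up; inactive means the rest, inconclusive results apart.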 The list comes from a sample in which actives are over-represented; it also holds similar structures and randomly drawn compounds.

For orientation: inhibition means the share of the control response that was lost under treatment.

`COc1ccccc1CN1CCN(C(=O)Cc2ccccc2)CC1`: the inhibition was 53% (active). The compound further had an inhibition under setting [1] of 0%.

In the case of `CCOC(=O)c1c(-c2ccccc2)oc2ccc(OC(=O)N(C)C)cc12`, the inhibition was 0% (inactive). Same read-out and setting: for `CCN1CCN(C(=O)Cc2coc3cc(C)cc(C)c23)CC1` the value was 5% (inactive); for `CN1CCN(Cc2ccccc2C(F)(F)F)CC1`, 6% (inactive). On to `COc1ccc(CN2CCN(c3ccccc3F)CC2)c(OC)c1`, for which the inhibition was 43% (active). Further, the inhibition under setting [1] was determined as 1.5%. In the case of `CC(C)c1ccc(O)c(CN2CCN(c3ccccc3)CC2)c1`, the inhibition is 0% (inactive). The same measure, in the same setting: for `Fc1cccc(F)c1CN1CCN(Cc2c(F)cccc2F)CC1` the value was 2% (inactive); for `COC(=O)COc1cc(C)cc2oc(=O)c3c(c12)CCCC3`, 6% (inactive); for `CCC(=NCc1ccco1)c1c(O)n(Cc2ccccc2)c(=O)[nH]c1=O`, 12% (inactive). On the same count and under the same terms, for `CC(=NCC1CCCO1)c1c(O)n(-c2ccccc2)c(=O)[nH]c1=O` (configuration not stated) the value was 4% (inactive).

Source of the values: PubChem BioAssay AID555 (SRMLSC, 2006).
